Laboratory results as given in PubChem BioAssay AID1440 (NMMLSC, 2008).
The whole screen tested about 220,000 compounds, of which fewer than 10 were called active. Inconclusive results (about 92%) are left out. No rule for the calls is given here. A selection follows.

Target: Guanine nucleotide-binding protein G(o) subunit alpha (Homo sapiens) + Regulator of G-protein signaling 19 (Homo sapiens) (UniProt P09471+P49795)
Experiment: regulators of RGS19 binding to Galphao, biochemical, multiplexed bead flow cytometry (AID 1440);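 also: fluorescent Galpha o activated by aluminum fluoride binding bead-coupled RGS19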
Conditions: at 10 µM

Guanine nucleotide-binding protein G(o) subunit alpha (Homo sapiens) + Regulator of G-protein signaling 19 (Homo sapiens), sequence (P09471 whole entry, looked up): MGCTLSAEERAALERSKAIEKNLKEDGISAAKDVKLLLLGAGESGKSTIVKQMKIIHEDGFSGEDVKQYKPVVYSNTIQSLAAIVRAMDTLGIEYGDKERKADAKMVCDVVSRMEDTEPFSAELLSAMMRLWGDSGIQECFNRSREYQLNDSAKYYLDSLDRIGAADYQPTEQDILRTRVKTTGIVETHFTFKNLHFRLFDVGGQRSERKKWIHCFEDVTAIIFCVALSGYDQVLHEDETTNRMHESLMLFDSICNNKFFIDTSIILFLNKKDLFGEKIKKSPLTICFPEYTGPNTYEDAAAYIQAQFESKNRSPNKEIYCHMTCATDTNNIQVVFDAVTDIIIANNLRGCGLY
Guanine nucleotide-binding protein G(o) subunit alpha (Homo sapiens) + Regulator of G-protein signaling 19 (Homo sapiens), sequence (P49795 whole entry, looked up): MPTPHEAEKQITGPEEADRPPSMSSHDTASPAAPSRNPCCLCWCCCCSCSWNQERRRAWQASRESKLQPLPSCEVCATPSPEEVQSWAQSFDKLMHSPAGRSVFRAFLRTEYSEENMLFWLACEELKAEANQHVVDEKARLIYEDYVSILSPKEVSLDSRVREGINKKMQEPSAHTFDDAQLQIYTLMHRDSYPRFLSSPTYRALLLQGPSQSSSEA

Row | Compound | binding response (% of control) [%]
1 | COC(/C=C/Nc1ccc(C)cc1)=C(C#N)C#N | 71.7
2 | COc1ccccc1/C=C/C(=O)OCC(=O)c1c(N)n(C)c(=O)n(C)c1=O | 109
3 | CCN(CC(=O)Nc1ccccc1OC)C(=O)C1CC2C=CC1C2 (stereo not drawn) | 180
4 | CCN(CC)C(=O)c1sc(NC(=O)c2cccnc2)c(C(=O)OC)c1C | 128
5 | CN1C(=O)C2(N=c3ccccc3=N2)c2ccccc21 | 103
6 | CS(=O)(=O)N1CCN(C(=O)c2cc(-c3cccs3)nc3ccccc23)CC1 | 103
7 | O=C(O)c1cc(-c2ccccn2)n[nH]1 | 106
8 | Cc1cc(C)cc(-n2c(C)c3c(C)nnc(C)c3c2C)c1 | 121
9 | OC1C2(Cc3ccccc3)CN3CCN(C2)CC1(Cc1ccccc1)C3 (stereo not drawn) | 71.2
10 | COc1cc(S(=O)(=O)NCCc2ccc3c(c2)OCO3)ccc1-n1cnnn1 | 25.7
11 | COC(=O)c1ccccc1OC(=O)c1ccc(Br)o1 | 102
12 | CC(C)CNC(=O)COC(=O)c1ccc(Cl)c(S(N)(=O)=O)c1 | 107
13 | O=C(Nc1ccccc1N1CCOCC1)c1cccc([N+](=O)[O-])c1 | 123
14 | O=C(Nc1cccc(-c2cnc3ccccc3n2)c1)c1ccco1 | 147
15 | COc1ccccc1N(C(C)=O)C1SC(=O)N(c2ccccc2)C1=O (stereo not drawn) | 70.1
16 | CCOC(=O)N1CCN(C(=O)CCNS(=O)(=O)c2cc(Br)cnc2N)CC1 | 93.9
17 | Cc1ccc(S(=O)(=O)N(Cc2ccccc2)Cc2ccco2)cc1 | 92.7
18 | COc1cc(/C=N/NC(=O)Cc2ccccc2)ccc1Oc1ccc([N+](=O)[O-])cc1[N+](=O)[O-] | 107
19 | CCOCCCNC(=O)C(c1ccccc1)N(Cc1cccs1)C(=O)CNC(=O)c1ccccc1 (stereo not drawn) | 222
20 | O=C1CC2(CON=C2c2ccc(F)cc2)C(=O)N1c1ccc(F)cc1 (stereo not drawn) | 72.5
21 | CCOC(=O)C(=O)Nc1ccccc1C(=O)Nc1ccc(OC)cc1 | 101
22 | CCC(C)[C@H](NC(=O)N1CCCC1)C(=O)OC (stereo partly drawn) | 117

Row | Compound | binding response (% of control) [%]
23 | COc1ccc(C)cc1S(=O)(=O)N(CC(=O)O)c1ccc(F)cc1 | 102
24 | CCOC(=O)C1=C(c2ccccc2)OC(N)=C(C#N)C1C(C)C (stereo not drawn) | 109
25 | CS(=O)(=O)N1CCCC(C(=O)NCCc2ccccc2)C1 (stereo not drawn) | 71.4
26 | O=C(NC1(C(F)(F)F)C(=O)Nc2c1c(=O)[nH]c(=O)n2Cc1ccccc1)c1ccc(Cl)cc1 (stereo not drawn) | 108
27 | COC(=O)CCN(c1ccccc1)S(=O)(=O)c1ccc(OC)cc1 | 38.5
28 | CNC(=O)c1c(N)sc2c1CCCCC2 | 60.7
29 | COC(=O)c1ccccc1NC(=S)NC(=O)COc1ccc(C(C)C)cc1 | 284
30 | CCNC(=S)NNC(=O)Nc1ccccc1 | 89.6
31 | COC(=O)c1cn(NC(=O)C2COc3ccccc3O2)c(=O)c2ccccc12 (stereo not drawn) | 40.7
32 | O=C(COc1ccc2ccccc2c1)Nc1cccc2cccnc12 | 110
33 | COc1ccc(NC(=O)CCNS(=O)(=O)c2ccc(Br)s2)cc1 | 110
34 | Cc1ccc(S(=O)(=O)N2CC3(C)CN(S(=O)(=O)c4ccc(C)cc4)CC(C)(C2)C3=O)cc1 | 103
35 | Cc1cc(C)nc(SCC(=O)Nc2ncc3c(n2)CC(C)(C)CC3=O)n1 | 62.4
36 | Cc1cc(NC(=O)Cn2c(=O)c3c(ncn3CCC(C)C)n(Cc3ccccc3)c2=O)no1 | 106
37 | O=c1c(Cc2ccc(Cl)cc2Cl)c(O)ccn1Cc1ccc(Cl)cc1 | 97.7
38 | CCOc1c2ccc(C(=O)NCc3ccc(OC)cc3)cc2nn1CCOC | 92.2
39 | O=C(Nc1cccnc1)C1CCCN1S(=O)(=O)c1ccc(Cl)c(Cl)c1 (stereo not drawn) | 114
40 | COc1ccccc1CNc1ccc(C(=O)O)cc1 | 121
41 | COc1ccc(OC)c(C2C(C#N)=C(N)Oc3c2c(C)nn3-c2cccc(Cl)c2)c1 (stereo not drawn) | 96.4
42 | Cc1ccc2c(CN3CCN(CCO)CC3)cc(=O)oc2c1C | 111
43 | CCN1CCCC1CNC(=O)C(NC(=O)C1CCC(C)CC1)C(C)C (stereo not drawn) | 107
44 | O=C(CN1C(=O)S/C(=C/c2cccs2)C1=O)N1CCOCC1 | 99.9

Row | Compound | binding response (% of control) [%]
45 | CCOCCCNC(=O)C(c1ccc(Cl)cc1)N(Cc1cccs1)C(=O)CNC(C)=O (stereo not drawn) | 90
46 | Cc1ccc(-c2cnc(N)n2C)cc1C | 94.5
47 | CCc1ccc(OC)c(S(=O)(=O)NCCOc2ccccc2)c1 | 41.2
48 | Fc1ccc(CNC(=S)Nc2ccccc2Cl)cc1 | -28
49 | COC(=O)CCC(=O)Nc1cccc(C(=O)Nc2cccc(Cl)c2)c1 | 100
50 | Cc1ccc(NC(=O)c2cc(-n3cnnc3)ccc2Cl)cc1 | 100
51 | CC1(C)CC(=O)C(C(=S)Nc2ccccc2)=C(NCCN2CCOCC2)C1 | 118
52 | Cc1ccc(Cn2ncn3c(cc4ccccc43)c2=O)cc1 | 87.2
53 | O=C(NCc1ccco1)C1CCN(S(=O)(=O)N2CCC3(CC2)OCCO3)CC1 | 45.9
54 | CCOc1ccc(C2NC(=O)c3sc(=S)n(-c4ccccc4)c3N2)cc1 (stereo not drawn) | 87.5
55 | Cc1ccccc1-n1nc(C)c2cc(C(=O)N3CCN(S(=O)(=O)c4ccc(Cl)cc4)CC3)sc21 | 94.8
56 | O=C(Nc1cccc(C(F)(F)F)c1)c1cc2c(s1)-c1ccccc1OC2 | 119
57 | COc1ccc2cnnc(SCC(=O)Nc3ccccc3)c2c1OC | 118
58 | CCCCN(CC(=O)Nc1c(C)cccc1CC)C(=O)SCC | 101
59 | Cc1ccc(C)c(Cn2nnc3c(=O)[nH]c(C4CCCN(C(=O)C5CCCCC5)C4)nc32)c1 (stereo not drawn) | 109
60 | COC(=O)c1cc(OC)c(OC)cc1NC(=O)CCC1CCCC1 | 107
61 | COc1ccc(CC(=O)OCc2cc3ccccc3[nH]c2=O)cc1 | 90.7
62 | Cc1cc(NC(=O)c2cnn3c(C(F)(F)F)cc(-c4ccccc4)nc23)no1 | 103
63 | O=C(CN1C(=O)C2C3C=CC(C3)C2C1=O)Nc1cccc2c1CCCC2 (stereo not drawn) | 187
64 | Nc1c2c(nc3ccn(Cc4ccccc4)c(=O)c13)CCC2 | 72.4
65 | COC(=O)CSc1nnnn1-c1cccc2ccccc12 | 106
66 | CN(CCCC(=O)NCc1ccco1)S(=O)(=O)c1ccccc1 | 98.9

Row | Compound | binding response (% of control) [%]
67 | Fc1ccccc1OCCSc1nnnn1-c1ccccc1 | 25.6
68 | O=C(c1ccco1)N1CCC(c2nc(-c3ccc(F)cc3)no2)CC1 | 75.6
69 | COc1ccc(-c2nc(-c3cccs3)c(-c3cccs3)[nH]2)cc1O | 102
70 | Cc1cccc(NC(=S)NC2CC3CCC(C2)N3Cc2ccco2)c1 (stereo not drawn) | 113
71 | CC(NC(=O)Nc1ccc(F)cc1F)c1ccncc1 (stereo not drawn) | 70.2
72 | CCOc1ccc(-c2c(C(=O)N/N=C/c3ccccc3)nnn2-c2nonc2N)cc1 | 91.3
73 | CCCN(CCC)CCOc1cc(C)ccc1C(C)C | 116
74 | CC(C)C(CC(=O)NCc1ccco1)c1ccco1 (stereo not drawn) | 172
75 | CCOc1ccc(NC(=O)CSc2nc3ccccc3c(=O)n2CCNC(C)=O)cc1 | 97.9
76 | O=C(NN=C1CCCCC1)c1ccccc1OCc1ccc(F)cc1 | 118
77 | Cc1nc2ccccc2c(=O)n1NC(=O)COc1ccccc1 | 103
78 | CC(C)(C)NC(=O)c1ccc2nsnc2c1 | 141
79 | O=C(Nc1nc(N2C(=O)c3ccccc3C2=O)n(-c2ccccc2)n1)c1ccccc1 | -19.9
80 | Cn1c(Cl)cnc1C(O)c1ccccc1 (stereo not drawn) | 105
81 | Cc1c(Br)c(C(F)(F)F)nn1CC(=O)N1CCCC1 | 99.7
82 | CCOC(=O)c1[nH]nc(-c2cc(CC)c(O)cc2O)c1-c1cscn1 | 56.9
83 | CC(=O)N(c1ccc(C(C)C)cc1)C1C=CS(=O)(=O)C1 (stereo not drawn) | 103
84 | CCCCC(=O)Nc1nc(C)c(-c2csc(Nc3cc(Cl)ccc3OC)n2)s1 | 148
85 | COc1cccc(OC)c1C(=O)Nc1ccc(NC(=O)c2ccco2)cc1 | 112
86 | CCOC(=O)C1=C(c2ccccc2)NC(=O)NC1c1ccc(OCC#N)c(OC)c1 (stereo not drawn) | 119
87 | CCOC(=O)C1Cn2c(nc3c(c2=O)C2(CCCC2)Cc2ccccc2-3)S1 (stereo not drawn) | 102
88 | CCOC(=O)N1CCC(NC(=O)CCCN2C(=O)CSc3ncccc32)CC1 | 353
